# The entries come from a sample that favours hits as a whole.
# Dicer inh: inhibitors of human Dicer processing of pre-microRNA; Q9UPY3; cat-ELCCA pre-miR-21 Dicer processing, chemiluminescence; hits give high values; z-score at 25 µM; 6% of 47,000 active; in the data active = z-score above about 3, passing the limit was not always enough;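 note: plate controls were vehicle for no effect and no enzyme for full effect; higher signal means more uncleaved substrate so more Dicer inhibition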
# Numbers without * were called inactive.
SMILES,Dicer inh
CCOC(=O)C(=CNc1ccc2c(c1)CCN2C(C)=O)C(=O)OCC,1.53
S=C(NCCc1ccccn1)c1ccccc1,-1.87
COCc1cc(C)nc2sc(C(=O)OC)c(N)c12,1.03
CN(CCc1ccccn1)Cc1ccc(Cl)cc1,3.67*
CN(C)C(=O)Nc1cccc(Cl)c1Cl,13.2
CSc1sc(C(=O)O)c(-c2ccccc2Cl)c1C#N,-0.64
Cc1onc(-c2c(Cl)cccc2Cl)c1-c1csc(-c2cnccc2C(F)(F)F)n1,-0.19
CC1(C)Cc2ccccc2C2=C(C(=O)N3CCCC3)C(=O)C(=O)N21,-1.27
Cc1cn2c3ccccc3n(CCN3CCCC3)c2n1,0.49
COc1ccc(C2Nc3cc(C)c(C)cc3NC3=C2C(=O)CC(C)(C)C3)cc1 (configuration not stated),-1.71
S=C(Nc1ccc(Cl)cc1Cl)N1CCCC1c1cccs1 (configuration not stated),0.54
Cc1ccc(Sc2nc(-c3cccs3)ns2)cc1,-0.79
O=C1Sc2ccc(S(=O)(=O)Nc3ccc4oc(=O)sc4c3)c3cccc1c23,10.6*
COc1ccc(C2N3CC4(C)CN2CC(C)(C3)C4)cc1OC (configuration not stated),1.8
CCC1(CC)Cc2ccccc2C2=C(C(=O)N3CCOCC3)C(=O)C(=O)N21,3.97*
Cc1ccccc1NS(=O)(=O)c1cccc2c(N(C)C)cccc12,-0.66
O=C1C2C3C=CC(CO)(O3)C2C(=O)N1c1cccc2ccccc12 (configuration not stated),-0.35
CC1CN(c2nc3ccccc3nc2SCC(=O)N2CCOCC2)CC(C)O1 (configuration not stated),1.08
CCOc1c(N2CC(C)OC(C)C2)c(=O)c1=O (configuration not stated),5.98*
CC(C)(C)c1cc2nc(C(F)(F)F)cc(N/N=C/c3ccc(C(F)(F)F)cc3)n2n1,-0.3
O=C1CC(/C=C/c2ccccc2)Cc2nc(N3CCN(Cc4ccc5c(c4)OCO5)CC3)ncc21 (configuration not stated),4.6*
Cc1cc2n(n1)C(c1ccccc1F)Nc1c(C)cccc1-2 (configuration not stated),0.62
O=c1cc(-c2ccccc2)oc2ccc(-c3nn[nH]n3)cc12,0.08
COc1ccc(/C=C2\N=C(c3ccccc3)OC2=O)c(OC)c1,-1.5
Cc1cc(C)nc(N2CCN(C(=O)CSc3nc4ccccc4nc3N3CCOCC3)CC2)n1,1.18
SMILES,Dicer inh
c1ccc2c(c1)CCN2Cn1nnc2ccccc21,4.42*
Cc1ccc(=O)n(Cc2ccccc2C)n1,-0.51
Cc1ccc(-c2cc(Cc3cccs3)c(=O)[nH]n2)cc1,16.1
COc1ccc(Nc2nc(N)nc(CN3CCCCC3)n2)cc1,-1.05
O=C(Nc1ccc2c(c1)OCO2)Oc1ccccc1,-0.16
CC(C)(C)c1cc(C(C)(C)C)n(-c2ccc(C(=O)O)cc2)n1,-0.66
O=c1oc2c(-c3cccc(Cl)c3)cc(O)cc2s1,6.23*
COC(=O)c1sccc1N/N=C(\C)c1ccc(NC(=O)C(Cl)Cl)cc1,-1.3
CC1(C(=O)O)C2C=CC3(CN(Cc4ccccc4)C(=O)C31)O2 (configuration not stated),2.62
Cc1cc(=O)[nH]c(SCC(=O)c2ccc(F)cc2)n1,1.71
COc1ccc2c(c1)nnc1nnc(SCC(=O)O)n12,-0.99
CCN(CC)CCCNc1ncnc2ccccc12,-0.08
Cc1cccc(Cn2c(CCCO)nc3ccccc32)c1,-0.37
CSc1ccc(C2Nc3ccc(C)cc3-c3cc(C)nn32)cc1 (configuration not stated),-0.31
FC(F)(F)c1cccc(CSc2ncc(C(F)(F)F)cc2C(F)(F)F)c1,3.01*
O=S(=O)(c1cc(Br)c(Br)s1)N1CCCCC1,0.86
Clc1cccc(Nc2nnns2)c1Cl,1.36
COc1ccc(CC/C(C)=C2/C(=O)Nc3ccccc32)cc1,0.75
CC12CN3CC(C)(CN(C1)C3c1ccc(F)cc1)C2=O (configuration not stated),1.83
Cc1ccc2oc(-c3cc(Br)ccc3O)c(O)c(=O)c2c1,5.34*
COc1cc(C2Nc3ccccc3NC3=C2C(=O)CC(c2ccccc2)C3)cc(Cl)c1O (configuration not stated),3.21*
Cc1cccc(C)c1OCCn1cncn1,3.27*
O=S(=O)(c1ccccc1)c1ccc(S(=O)(=O)N2CCOCC2)s1,-0.55
COc1ccccc1OCCSc1nnc2[nH]c(=O)cc(N)n12,1.95
FC(F)(F)c1ccc(-c2nc(=S)[nH][nH]2)cc1,-0.04
SMILES,Dicer inh
O=C(CSc1nnc2scc(-c3ccccc3)n12)c1ccc(Cl)cc1,0.3
O=c1oc(C(c2ccccc2)C2CCCC2)nc2cccc(F)c12 (configuration not stated),-0.57
O=C(COC(=O)c1ccc(F)c(Cl)c1)c1ccc(Cl)cc1,0.91
Cc1ccccc1NC(=O)N(Cc1cccs1)C(=O)CC#N,3.7*
COC(=O)C12CCC(=O)C(C(=O)OC)(CCC1=O)C2,1.36
CCOc1ccc2c(c1)C(C)=CC(C)(C)N2C(=O)Nc1ccc(Cl)cc1,-0.52
COc1ccc2nc(SCCN3CCCCC3)[nH]c2c1,2.06
Cc1ccc(C(=O)CSc2nc(C)cc(=O)[nH]2)cc1,4.61*
Cc1cc(C(=O)C(F)(F)F)c(C)n1-c1cc(C(F)(F)F)cc(C(F)(F)F)c1,0.36
CSc1nnc2c(n1)OC(c1ccc(OCC(=O)O)cc1)Nc1ccccc1-2 (configuration not stated),0.76
CCOc1cc(CNc2ncc(-c3ccc(Br)cc3)n2C)ccc1O,3.42*
O=C1OC(c2ccccc2)=N/C1=C/c1cccs1,-0.63
COc1ccc(-c2c(C)n[nH]c2C)c(C(=O)O)c1,0.3
Cc1cc(C)cc(OCc2nc(-c3ccc(-n4cccc4)cc3)no2)c1,-1.11
Nc1nc(N)c(S(=O)(=O)c2ccccc2)c(N2CCOCC2)n1,1.83
COc1cccc(C2Oc3ccccc3C3CC(c4cccs4)=NN32)c1OC (configuration not stated),19.9*
CN(C)c1ccc(C2NC(=O)c3ccccc3N2)c(Cl)c1 (configuration not stated),-0.32
COc1nc2c(c(-c3c(F)cccc3Cl)c1C#N)Cc1ccccc1-2,0.66
S=c1[nH]nc(CN2c3ccccc3Sc3ccccc32)n1-c1ccc(Cl)cc1Cl,-0.24

# Screening data: PubChem BioAssay, Center for Chemical Genomics, University of Michigan
